{"source": "PubChem BioAssay AID602143", "about": "(Vanderbilt Specialized Chemistry Center, 2011)", "note": "Unmarked numbers belong to inactive results. Active and inactive are the calls of the source. Rule as the data show it: active = remaining activity below about 50%; inactive = the rest."}
{"molecular_target": "Phospholipase D2 (Homo sapiens) (UniProt O14939)", "assay": "PLD2 inhibitors in cells, cell-based, HEK293, single concentration (AID 602143);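 also: tested at 200 nM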", "details": "HEK293 cellular PLD2 activity, percent of control; active compounds read low"}
{"smiles": "C[C@@H](CN1CCC(n2c(=O)[nH]c3ccccc32)CC1)NC(=O)c1ccc(F)c(F)c1", "remaining activity": "75.6%"}
{"smiles": "O=C(NCCN1CCC(n2c(=O)[nH]c3ccccc32)CC1)c1cc(-c2ccccc2)no1", "remaining activity": "50.8%"}
{"smiles": "C[C@@H](CN1CCC(n2c(=O)[nH]c3ccccc32)CC1)NC(=O)CSc1ccccc1", "remaining activity": "86.7%"}
{"smiles": "O=c1[nH]c2ccccc2n1C1CCN(CCN2CCCC2)CC1", "remaining activity": "93.8%"}
{"smiles": "O=c1[nH]c2ccccc2n1C1CCN(CCNS(=O)(=O)c2ccccc2C(F)(F)F)CC1", "remaining activity": "98%"}
{"smiles": "C[C@@H](CN1CCC(n2c(=O)[nH]c3ccccc32)CC1)NC(=O)c1ccc[nH]1", "remaining activity": "39.9% (active)"}
{"smiles": "O=c1[nH]c2ccccc2n1C1CCN(CCNC(=S)Nc2cccc3ccccc23)CC1", "remaining activity": "100%"}
{"smiles": "O=C1c2ccccc2C(=O)N1CCCNc1cccc(F)c1", "remaining activity": "119%"}
{"smiles": "Cc1ccc(C(=O)NCCN2CCN(c3ccncc3)CC2)cc1", "remaining activity": "114%"}
{"smiles": "O=C(NCCN1CCC(n2c(=O)[nH]c3ccccc32)CC1)N1c2ccccc2C=Cc2ccccc21", "remaining activity": "66.5%"}
{"smiles": "O=C1c2ccccc2C(=O)N1CCCNCc1ccccn1", "remaining activity": "116%"}
{"smiles": "O=C(N[C@@H](Cc1ccccc1)CN1CCC(n2c(=O)[nH]c3ccccc32)CC1)c1cnc2ccccc2c1", "remaining activity": "60.2%"}
{"smiles": "O=c1[nH]c2ccccc2n1C1CCN(CCNS(=O)(=O)c2ccc(F)cc2)CC1", "remaining activity": "75.9%"}
{"smiles": "CC(C)[C@@H](CN1CCC(n2c(=O)[nH]c3ccccc32)CC1)NC(=O)c1ccc(F)cc1", "remaining activity": "82%"}
{"smiles": "C[C@@H](CN1CCC(n2c(=O)[nH]c3cc(-c4ccccc4)ccc32)CC1)NC(=O)[C@H]1C[C@@H]1c1ccccc1", "remaining activity": "79.2%"}
{"smiles": "CN(C)c1cccc2c(S(=O)(=O)NCCN3CCC(n4c(=O)[nH]c5ccccc54)CC3)cccc12", "remaining activity": "112%"}
{"smiles": "C[C@H](CN1CCC2(CC1)CNCc1ccccc12)NC(=O)c1ccc2ccccc2c1", "remaining activity": "110%"}
{"smiles": "CCS(=O)(=O)NCCN1CCC(n2c(=O)[nH]c3ccccc32)CC1", "remaining activity": "100%"}
{"smiles": "O=C(NCCN1CCN(c2ccncc2)CC1)c1c2ccccc2cc2ccccc12", "remaining activity": "127%"}
{"smiles": "C[C@@H](CN1CCC(n2c(=O)[nH]c3cc(I)ccc32)CC1)NC(=O)c1ccc2ccccc2c1", "remaining activity": "101%"}
{"smiles": "O=C(NCCN1CCC2(CCc3ccccc32)CC1)[C@H]1C[C@@H]1c1ccccc1", "remaining activity": "99.8%"}
{"smiles": "Cc1cccc(C(=O)NCCN2CCC(n3c(=O)[nH]c4ccccc43)CC2)n1", "remaining activity": "52.5%"}
{"smiles": "C[C@@H](CN1CCC(n2nnc3cc(C(F)(F)F)ccc32)CC1)NC(=O)c1ccc2ccccc2c1", "remaining activity": "107%"}
{"smiles": "Cn1c(=O)n(C2CCN(CCNC(=O)c3ccc4ccccc4c3)CC2)c2ccccc21", "remaining activity": "52.7%"}
{"smiles": "C[C@H](CN1CCC2(CC1)CNCc1ccccc12)NC(=O)c1cnc2ccccc2c1", "remaining activity": "100%"}
{"smiles": "O=c1[nH]c2ccccc2n1C1CCN(CCNS(=O)(=O)c2cccc3cccnc23)CC1", "remaining activity": "112%"}
{"smiles": "Cc1ccc(C(=O)N[C@@H](C)CN2CCC(n3c(=O)[nH]c4cc(Br)ccc43)CC2)cc1", "remaining activity": "74%"}
{"smiles": "C[C@@H](CN1CCC2(CNCc3ccccc32)C1)NC(=O)c1ccc2ccccc2c1", "note": "(some centres not stated)", "remaining activity": "91%"}
{"smiles": "C[C@H](CN1CCC(n2c(=O)[nH]c3cc(Cl)ccc32)CC1)NC(=O)c1cc2ccccc2[nH]1", "remaining activity": "25% (active)"}
{"smiles": "C[C@@H](CN1CCC(n2c(=O)[nH]c3ccccc32)CC1)NC(=O)c1ccc(Cl)c(Cl)c1", "remaining activity": "76.3%"}
{"smiles": "C[C@@H](CN1CCC(n2c(=O)[nH]c3ccccc32)CC1)NC(=O)c1ccc2ncccc2c1", "remaining activity": "82.2%"}
{"smiles": "Nc1cccc(Cl)c1C(=O)NCCN1CCC(n2c(=O)[nH]c3ccccc32)CC1", "remaining activity": "59.2%"}
{"smiles": "C[C@@H](CN1CCC(n2c(=O)[nH]c3ccc(F)cc32)CC1)NC(=O)c1ccc(F)c(F)c1", "remaining activity": "52.6%"}
{"smiles": "O=C(NCCN1CCN(c2ccncc2)CC1)c1ccc(F)cc1O", "remaining activity": "112%"}
{"smiles": "O=C(NCCN1CCC(n2c(=O)[nH]c3ccccc32)CC1)NC(c1ccccc1)c1ccccc1", "remaining activity": "123%"}
{"smiles": "CCNC(=S)NCCN1CCC(n2c(=O)[nH]c3ccccc32)CC1", "remaining activity": "78.2%"}
{"smiles": "CC1(C)[C@@H]2CC[C@@]1(CS(=O)(=O)NCCN1CCC(n3c(=O)[nH]c4ccccc43)CC1)C(=O)C2", "remaining activity": "79.6%"}
